Compound activity from PubChem.
TDP1 inh – qHTS Assay for Inhibitors of Tyrosyl-DNA Phosphodiesterase (TDP1) | Tyrosyl-DNA phosphodiesterase 1 (Homo sapiens), Q9NUW8 | recombinant TDP1, AlphaScreen DNA substrate cleavage | Potency, µM (top dose mostly 130 µM), inactives show top-dose activity change, negative = inhibition, usual class: inhibitors | 350,000 tested, 0.28% active | AID 485290, 2010; further: potency means the concentration at half of the fitted maximal effect; on the % scale 0 is the no-effect control and ±100 the full control effect; nearly all actives have a fitted effect of over 40% in size
Target sequence (Q9NUW8 whole entry, looked up): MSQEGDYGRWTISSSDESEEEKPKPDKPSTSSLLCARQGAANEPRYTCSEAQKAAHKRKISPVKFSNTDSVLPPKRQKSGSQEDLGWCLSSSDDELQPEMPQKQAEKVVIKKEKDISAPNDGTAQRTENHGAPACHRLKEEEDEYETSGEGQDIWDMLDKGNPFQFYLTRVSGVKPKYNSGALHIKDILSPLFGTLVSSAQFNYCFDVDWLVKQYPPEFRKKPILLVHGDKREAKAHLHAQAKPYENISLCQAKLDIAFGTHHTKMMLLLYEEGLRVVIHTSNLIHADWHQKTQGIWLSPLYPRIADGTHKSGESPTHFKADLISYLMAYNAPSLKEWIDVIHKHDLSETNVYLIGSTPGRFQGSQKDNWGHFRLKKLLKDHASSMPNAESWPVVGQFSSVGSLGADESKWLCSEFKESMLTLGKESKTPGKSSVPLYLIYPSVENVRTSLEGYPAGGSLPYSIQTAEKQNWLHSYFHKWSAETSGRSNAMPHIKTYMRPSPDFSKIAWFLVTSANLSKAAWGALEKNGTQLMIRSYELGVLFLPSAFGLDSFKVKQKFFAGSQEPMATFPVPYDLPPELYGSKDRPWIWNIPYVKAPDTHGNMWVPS
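Enzyme-compound mixtures sat 15 min at room temperature, followed by a 5 min reaction with 15 nM final substrate and 10 min with AlphaScreen beads. Recombinant human Tdp1 was used at 1 nM final.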
TDP1 cell noCPT – qHTS for Inhibitors of human tyrosyl-DNA phosphodiesterase 1 (TDP1): qHTS in cells in absence of CPT | DT40 Tdp1-/- hTDP1 cells, no CPT, ATP luminescence, 48 h | Potency, µM (series often up to 46.2 µM), for the others: top-dose activity change, negative = growth inhibition, most hits filed as inhibitors | 420,000 tested, 15% active; further: potency means the concentration at half of the fitted maximal effect; on the % scale 0 is the no-effect control and ±100 the full control effect; nearly all actives have a fitted effect of over 55% in size
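A cellular qHTS used chicken DT40 cells lacking endogenous Tdp1 but carrying stably transfected human TDP1. Compounds were applied without camptothecin, and cell growth kinetics were judged by ATP-dependent luminescence after ≥48 hr.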
IL1B secr inh – qHTS for Inhibitors of Inflammasome Signaling: IL-1-beta AlphaLISA Primary Screen; THP-1 LPS/ATP IL-1B secretion, AlphaLISA, 16 h; hits give low values; AID 743279, 2014; 360,000 tested, 4.7% active; activity change, % at 57.5 µM; in the data active means activity change below about -50%; inconclusive means mostly about -30% to -49%; further: on the % scale 0 is the no-effect control and ±100 the full control effect
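Secreted IL-1B measured by AlphaLISA bead assay after 16 h compound exposure of THP-1 cells; compounds (final up to 57.5 uM) added 1 h before LPS (250 ng/mL) and ATP (1.25 mM) stimulation; lower signal means less secretion.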
HepG2 tox – qHTS for Inhibitors of TGF-b: Cytotox Counterscreen; HepG2 CAGA-GFP viability, ATP luminescence, 18 h; Potency, µM (top dose mostly 46.1 µM), inactives show at the highest dose activity change, negative = cytotoxicity, most hits filed as cytotoxic; 410,000 tested, 0.76% active; further: potency means the concentration at half of the fitted maximal effect
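HepG2 CAGA-GFP cells (1000/well, DMEM with 1% FBS) received compound, then TGF-beta at 500 pg/mL final, and were incubated 18 hours at 37 degrees C. Viability was read by CellTiter-Glo luminescence. Media-only wells were set as complete cell-killing and DMSO as no toxicity.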
TGFb SMAD3 inh – qHTS for Inhibitors of TGF-b. Potency, µM (highest dose often 46.1 µM), inactives show at the top dose activity, negative = inhibition, usual class: inhibitors. 410,000 tested, 1.2% active. HepG2 CAGA-GFP TGF-b/SMAD3 reporter, GFP fluorescence, 18 h; TGF-beta stimulated, 500 pg/mL final. AID 588855, 2011; further: potency means the concentration at half of the fitted maximal effect; on the % scale 0 is the no-effect control and ±100 the full control effect; nearly all actives have a fitted effect of over 65% in size
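HEPG2 CAGA-GFP, 1000 cells/well; 2 h settle, 37 C; cpd via pin tool; TGF-b 500 pg/mL final; 18 h, 37 C; GFP imaging ex488/em500-530; %Activity normalised to -TGF-b and +DMSO controls; CRC fit, curve class.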
TDP1 cell CPT – qHTS for Inhibitors of human tyrosyl-DNA phosphodiesterase 1 (TDP1): qHTS in cells in presence of CPT; chicken DT40 Tdp1-/-;hTDP1 cells + 20 nM CPT, ATP luminescence, 48 h; Potency, µM (highest dose often 46.2 µM), for inactives: top-dose activity change, negative = growth inhibition, hits mostly inhibitors; 420,000 tested, 12% active; AID 686979, 2013; further: potency means the concentration at half of the fitted maximal effect; on the % scale 0 is the no-effect control and ±100 the full control effect; nearly all actives have a fitted effect of over 55% in size
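Cell growth measured by CellTiter-Glo luminescence after a minimum 48 h, 37 C compound exposure with 20 nM CPT in Tdp1-knockout DT40 cells stably expressing hTDP1, seeded 400/well; qHTS titration format.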
Numbers without * were called inactive; ? = inconclusive; / = not tested or not shown; [ ] = dose if it differs, or a comment. Compounds with a hit are over-represented: about 18% of the library has one in this group of screens. Unless noted, the call rests on the fitted dose curve; in most records, active means well fitted curve in the direction sought with a large enough effect; inconclusive means small, poorly fitted or top-dose-only effect, or another doubt; inactive means no such curve, though single readings can be large; an effect the other way counts as inactive or inconclusive.

SMILES | TDP1 inh | TDP1 cell noCPT | IL1B secr inh | HepG2 tox | TGFb SMAD3 inh | TDP1 cell CPT
CCc1ccc(-c2nc3c(c(SCc4ccccc4)n2)Cc2c(CO)cnc(C)c2O3)cc1 | 5.1% | -17.2% | / | -12.2% | -4.0% | -0.3%
O=C(CCCSc1nc(-c2ccco2)cc(C(F)(F)F)n1)Nc1ccc2c(c1)OCO2 | -4.1% | 23.1µM* | ? | 5.5% | 0.0% | ?
CCC(Oc1ccccc1)C(=O)Nc1cc(Cl)ccc1-n1cncn1 (stereo not drawn) | 11.1% | -20.1% | -13.3 | 0.0% | -1.7% | -18.4%
COc1ccccc1-n1c(SCC(=O)N2CCc3ccccc32)nc2c(c1=O)SCC2 | 8.7% | 7.31µM* | -16.5 | -2.1% | -15.8% | 9.2µM*
O=C(N/N=C/c1cc2c(cc1Br)OCO2)c1c[nH]c2ccccc12 | 5.4% | 20.6µM* | ? | -7.7% | 13.6% | ?
O=C(CSC(=S)N1CCCC1)N1CCN(S(=O)(=O)c2cccc([N+](=O)[O-])c2)CC1 | 3.2% | -0.7% | -3.8 | -27.8% | -8.5% | 6.8%
CCn1c(=O)c2cc(C(=O)N3CCN(c4cccc(OC)c4)CC3)sc2c2ccccc21 | 10.4% | 13µM* | / | -4.0% | ? | 18.4µM*
NCC(=O)N[C@@H](CCCN=C(N)N)C(=O)NCC(=O)N[C@@H](CC(=O)O)C(=O)N[C@@H](CC(N)=O)C(=O)N1CC[C@@H](C(=O)O)C1 | 6.1% | / | / | / | / | /
CCOc1ccc(/C=C2\SC(=S)N(CCC(=O)N(CCO)c3ccccc3)C2=O)cc1 | / | ? | -80.6* | -5.5% | ? | ?
Cc1cc(C)cc(C(=O)Nc2nc3ccccc3[nH]2)c1 | / | 23.1µM* | -8.7 | 1.6% | -7.6% | ?
Cn1cc(-c2cc3n(n2)CCC(=O)N3CCCC(=O)NCc2ccccc2Cl)c2ccccc21 | -0.6% | 13µM* | / | -21.9% | ? | 16.4µM*
CN(C)c1cccc(C(=O)Nc2nc3ccc(S(=O)(=O)N4CCCC4)cc3s2)c1 | 10.8% | 8.2µM* | / | -37.7% | -9.3% | 6.51µM*
CCN1CCN(CCCNC(=O)c2ccc3c(c2)NC(=O)c2ccccc2S3)CC1 | 1.1% | ? | 12.7 | -13.8% | -2.9% | -24.9%
Cc1ccc(C(C)C)c(OCC(=O)Nn2c(=O)[nH]c3ccccc3c2=O)c1 | 0.0% | ? | -27.4 | -1.7% | 0.0% | -22.0%
COc1cccc2oc(-c3ccco3)cc(=O)c12 | 5.3% | 14.6µM* | -101.4* | -48.5% | ? | 20.6µM*
CCN1C(=O)[C@H]2[C@@H](c3ccc(-c4ccc(OC)cc4)c(OC)c3)N[C@@](CC(C)C)(C(=O)OC)[C@H]2C1=O | -7.8% | ? | -4.7 | 1.5% | -2.0% | ?
CCOc1ccccc1CN(CCc1ccc2c(c1)OCO2)Cc1cc(OC)c(OC)cc1OC | / | 4.11µM* | / | -25.3% | ? | 6.51µM*
COc1cccc(N(CC(=O)Nc2ccc3c(c2)OCO3)S(=O)(=O)c2ccccc2)c1 | 7.9% | ? | ? | 0.4% | -9.3% | ?
COc1ccc(C2SCCN2C(=S)Nc2cccc(Cl)c2)cc1 (stereo not drawn) | 4.2% | 16.4µM* | -25.8 | -0.5% | ? | ?
COc1ccc(N2CC(NC(=O)COc3ccc4ccccc4c3)CC2=O)cc1 (stereo not drawn) | 2.6% | -14.1% | / | -12.6% | ? | -21.9%
Cc1c(C)n(Cc2ccccc2)c2ccc(C(=O)NCc3ccc(OC(C)C)cc3)cc12 | 7.9% | 11.6µM* | / | -48.2% | 0.0% | 16.4µM*
CC1=C(C(=O)N2CCOCC2)CC(CC(=O)NC2CCCC2)C(=O)N1Cc1ccccc1 (stereo not drawn) | / | -10.8% | 19.4 | -0.6% | 10.7% | 5.6%
Cc1ccc2nc(Nc3nc(C)cc(-c4ccccc4)n3)[nH]c(=O)c2c1 | -1.3% | 14.6µM* | -1.6 | 2.1% | 0.0% | 20.6µM*
O=C(CN1C(=O)COc2ccc(S(=O)(=O)N3CCCCC3)cc21)NCCc1ccc(Cl)cc1 | 5.1% | 18.4µM* | / | -5.3% | ? | ?
COc1ccc(OC)c(CNC(=O)CCn2c(=O)c3cccn3c3ccc(F)cc32)c1 | 0.0% | ? | 23.2 | 5.6% | 12.3% | ?
SMILES | TDP1 inh | TDP1 cell noCPT | IL1B secr inh | HepG2 tox | TGFb SMAD3 inh | TDP1 cell CPT
O=C(Cn1nnc2ccccc21)c1cccc([N+](=O)[O-])c1 | 1.2% | -15.5% | 0.0 | -8.8% | 3.7% | -10.2%
COCCNC(=O)c1cc(S(=O)(=O)N2CCC3(CC2)OCCO3)ccc1F | / | -16.6% | -11.9 | -0.2% | 1.4% | -16.6%
Cc1ccc(O)c(-c2cc(-c3cccc(Br)c3)n[nH]2)c1 | -2.8% | ? | ? | -67.2% | ? | ?
O=C(CSc1nc2[nH]ncc2c(=O)n1-c1ccccc1)c1ccc2c(c1)OCCO2 | 6.2% | ? | -53.9* | -21.1% | 3.7% | ?
OC1(c2ccccc2)CN(c2ccccc2)C2=[N+]1CCS2 (stereo not drawn) | 6.9% | -28.1% | -66.4* | -26.8% | -15.1% | ?
Cc1cc(C(=O)OCC(=O)c2ccc3c(c2)NC(=O)CO3)c2ccccc2n1 | 4.9% | -1.3% | 37.7 | 0.9% | -8.1% | -2.4%
O=C(NNc1ncnc2sccc12)c1ccc(Cl)cc1 | / | 9.2µM* | 8.3 | 0.1% | ? | 13µM*
CC(=O)Nc1ccc(CN2C(=O)C(Cc3ccccc3)ON=C2c2ncccc2C)cc1 (stereo not drawn) | / | ? | 14.9 | 3.8% | 3.2% | ?
Cc1cc(=O)n2[nH]cc(-c3ccccc3)c2n1 | 6.5% | ? | -3.4 | -19.7% | -8.6% | ?
Cc1ccc(-c2nc(N/N=C/c3ccncc3)c3ccccc3n2)cc1 | -2.2% | 18.4µM* | 0.0 | -88.7% | -18.9% | 20.6µM*
CC(C)C[C@H](NC(=O)Nc1ccccc1F)C(=O)O | -1.8% | -29.5% | 3.9 | -5.4% | -19.6% | -5.3%
Cc1ccc(C(=O)Nc2nc3nc(-c4ccccc4)cc(=O)n3[nH]2)cc1 | 44.7µM* | ? | 7.4 | -37.0% | 23.4% | -26.1%
Cn1c(=O)cnc2cnc(OCc3ccccc3)nc21 | / | -1.1% | / | / | / | -2.5%
O=C(c1ccc2c(c1)N(Cc1cccc(Cl)c1)C(=O)c1ccccc1S2)N1CCOCC1 | 7.8% | ? | / | -1.4% | ? | 18.4µM*
O=C(O)c1ccc(/C=N/NC(=O)c2cc3ccccc3cc2O)cc1 | 1.0% | 3.8% | -1.7 | -17.9% | ? | -6.4%
CCOC(=O)N1CCc2c(sc3c2C(=O)NC(c2cc(OC)c(OC)c(OC)c2)N3)C1 (stereo not drawn) | 3.2% | 5.17µM* | / | -51.7% | 0.9% | 3.66µM*
O=C(C[n+]1cc(-c2ccc(F)cc2)n2c1CCC2)Nc1nc(-c2ccc(F)cc2)cs1 | 0.0% | ? | -11.7 | 1.5% | 0.0% | ?
